Experimental data from PubChem BioAssay AID1159580 (chemical genetic matrix, 2015).
Screen size: about 5,500 compounds; about 2,000 (36%) were called active. Roughly 18% stayed inconclusive and do not appear here. Rule as the data show it: active = normalized growth mostly below about 0.91 (no sharp cut-off); inconclusive = no clear call, values can overlap the other calls; inactive = mostly above about 0.92. Some of the results follow.

Experiment: chemical genetic growth profiling, strain panel (AID 1159580);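 also: tested at 20 µM; growth read once vehicle control cultures reached saturation at 30 °C; 1 = growth at the plate median or of vehicle wells; lower values mean less growth of the strain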
Conditions: growth OD
[1] = S. cerevisiae deletion strains, locus YHR030C, strain SLT2, active compounds read low
[2] = S. cerevisiae deletion strains, locus YJL095W, strain BCK1, active compounds read low

Measured: normalized growth

CC(c1cc2ccccc2s1)N(O)C(N)=O (centres undefined)
inactive: [1] 1.01 | S. cerevisiae deletion strains, locus YHR079C, strain IRE1, active compounds read low 0.964 | [2] 0.981 | S. cerevisiae deletion strains, locus YJR066W, strain TOR1, active compounds read low 0.941 | S. cerevisiae deletion strains, locus YLR113W, strain HOG1, active compounds read low 0.944 | S. cerevisiae deletion strains, locus YNL183C, strain NPR1, active compounds read low 0.892 | S. cerevisiae deletion strains, locus YOR231W, strain MKK1, active compounds read low 0.967 | S. cerevisiae deletion strains, locus YPL256C, strain CLN2, active compounds read low 0.976

COC(=O)C[C@H]1C(C)(C)[C@H](O)[C@@H]2CC3=C4CC(O)O[C@@H](c5ccoc5)[C@]4(C)CCC3[C@@]1(C)C2=O (some centres undefined)
inactive: S. cerevisiae deletion strains, locus YBR021W, strain FUR4, active compounds read low 1.01 | S. cerevisiae deletion strains, locus YBR229C, strain ROT2, active compounds read low 0.948 | S. cerevisiae deletion strains, locus YCL029C, strain bik1, active compounds read low 0.969 | S. cerevisiae deletion strains, locus YDL035C, strain GPR1, active compounds read low 0.974 | S. cerevisiae deletion strains, locus YDL074C, strain BRE1, active compounds read low 0.966 | S. cerevisiae deletion strains, locus YDL101C, strain DUN1, active compounds read low 0.99 | S. cerevisiae deletion strains, locus YDL185W, strain tfp1, active compounds read low 0.971 | S. cerevisiae deletion strains, locus YDL192W, strain arf1, active compounds read low 0.978 | S. cerevisiae deletion strains, locus YDR101C, strain arx1, active compounds read low 0.983 | S. cerevisiae deletion strains, locus YDR162C, strain NBP2, active compounds read low 0.984 | S. cerevisiae deletion strains, locus YDR318W, strain mcm21, active compounds read low 0.992 | S. cerevisiae deletion strains, locus YDR388W, active compounds read low 0.979 | S. cerevisiae deletion strains, locus YDR502C, strain sam2, active compounds read low 1.02 | S. cerevisiae deletion strains, locus YEL061C, strain CIN8, active compounds read low 0.974 | S. cerevisiae deletion strains, locus YER110C, active compounds read low 0.985 | S. cerevisiae deletion strains, locus YER155C, strain BEM2, active compounds read low 1 | S. cerevisiae deletion strains, locus YER167W, strain BCK2, active compounds read low 0.969 | S. cerevisiae deletion strains, locus YGL078C, strain dbp3, active compounds read low 1.03 | S. cerevisiae deletion strains, locus YGL086W, strain mad1, active compounds read low 1 | S. cerevisiae deletion strains, locus YGL248W, strain PDE1, active compounds read low 0.991 | S. cerevisiae deletion strains, locus YGR078C, strain PAC10, active compounds read low 1.02 | S. cerevisiae deletion strains, locus YGR135W, strain pre9, active compounds read low 1.07 | S. cerevisiae deletion strains, locus YGR229C, strain SMI1, active compounds read low 1.02 | S. cerevisiae deletion strains, locus YGR252W, strain gcn5, active compounds read low 1.03 | [1] 0.996 | S. cerevisiae deletion strains, locus YHR079C, strain IRE1 (second series), active compounds read low 0.993 | S. cerevisiae deletion strains, locus YHR094C, strain hxt1, active compounds read low 0.984 | S. cerevisiae deletion strains, locus YHR129C, strain ARP1, active compounds read low 0.99 | S. cerevisiae deletion strains, locus YHR200W, strain rpn10, active compounds read low 0.999 | S. cerevisiae deletion strains, locus YIL066C, strain RNR3, active compounds read low 0.948 | S. cerevisiae deletion strains, locus YIL073C, strain SPO22, active compounds read low 0.964 | S. cerevisiae deletion strains, locus YIL125W, strain kgd1, active compounds read low 0.986 | S. cerevisiae deletion strains, locus YIR030C, strain dcg1, active compounds read low 0.99 | [2] 0.993 | S. cerevisiae deletion strains, locus YJL134W, strain LCB3, active compounds read low 0.971 | S. cerevisiae deletion strains, locus YJL168C, strain set2, active compounds read low 0.991 | S. cerevisiae deletion strains, locus YJL187C, strain SWE1 (second series), active compounds read low 1 | S. cerevisiae deletion strains, locus YJR043C, strain POL32, active compounds read low 0.975 | S. cerevisiae deletion strains, locus YKL009W, strain mrt4, active compounds read low 0.953 | S. cerevisiae deletion strains, locus YKL068W, active compounds read low 0.985 | S. cerevisiae deletion strains, locus YKL085W, strain MDH1 (second series), active compounds read low 0.988 | S. cerevisiae deletion strains, locus YKL085W, strain MDH1, active compounds read low 0.988 | S. cerevisiae deletion strains, locus YKL190W, strain CNB1, active compounds read low 0.98 | S. cerevisiae deletion strains, locus YKR001C, strain vps1, active compounds read low 0.978 | S. cerevisiae deletion strains, locus YLR039C, strain RIC1, active compounds read low 0.964 | S. cerevisiae deletion strains, locus YLR058C, strain SHM2, active compounds read low 0.975 | S. cerevisiae deletion strains, locus YLR102C, strain apc9, active compounds read low 0.991 | S. cerevisiae deletion strains, locus YLR262C, strain YPT6, active compounds read low 0.99 | S. cerevisiae deletion strains, locus YLR268W, strain sec22, active compounds read low 0.953 | S. cerevisiae deletion strains, locus YLR330W, strain CHS5, active compounds read low 0.986 | S. cerevisiae deletion strains, locus YLR371W, strain rom2, active compounds read low 0.986 | S. cerevisiae deletion strains, locus YLR418C, strain cdc73, active compounds read low 0.975 | S. cerevisiae deletion strains, locus YML016C, strain PPZ1, active compounds read low 0.977 | S. cerevisiae deletion strains, locus YML032C, strain rad52, active compounds read low 0.976 | S. cerevisiae deletion strains, locus YML124C, strain tub3, active compounds read low 0.992 | S. cerevisiae deletion strains, locus YMR078C, strain ctf18, active compounds read low 0.989 | S. cerevisiae deletion strains, locus YMR223W, strain ubp8, active compounds read low 1 | S. cerevisiae deletion strains, locus YMR307W, strain GAS1, active compounds read low 0.951 | S. cerevisiae deletion strains, locus YNL067W, strain RPL9B, active compounds read low 1.03 | S. cerevisiae deletion strains, locus YNL153C, strain GIM3, active compounds read low 1.01 | S. cerevisiae deletion strains, locus YNL233W, strain BNI4, active compounds read low 1.03 | S. cerevisiae deletion strains, locus YNL250W, strain rad50, active compounds read low 0.998 | S. cerevisiae deletion strains, locus YNL271C, strain bni1, active compounds read low 0.989 | S. cerevisiae deletion strains, locus YNL298W, strain CLA4, active compounds read low 0.984 | S. cerevisiae deletion strains, locus YNL307C, strain MCK1, active compounds read low 0.994 | S. cerevisiae deletion strains, locus YNR052C, strain pop2, active compounds read low 1.04 | S. cerevisiae deletion strains, locus YOL012C, strain htz1 0.912 | S. cerevisiae deletion strains, locus YOL147C, strain pex11, active compounds read low 0.989 | S. cerevisiae deletion strains, locus YOR061W, strain CKA2, active compounds read low 0.944 | S. cerevisiae deletion strains, locus YOR069W, strain VPS5, active compounds read low 0.986 | S. cerevisiae deletion strains, locus YOR136W, strain idh2, active compounds read low 0.994 | S. cerevisiae deletion strains, locus YOR144C, strain elg1, active compounds read low 0.991 | S. cerevisiae deletion strains, locus YOR184W, strain ser1, active compounds read low 0.954 | S. cerevisiae deletion strains, locus YOR316C, strain cot1, active compounds read low 0.992 | S. cerevisiae deletion strains, locus YPL241C, strain CIN2, active compounds read low 0.988 | S. cerevisiae deletion strains, locus YPR119W, strain clb2, active compounds read low 1.01 | S. cerevisiae deletion strains, locus YPR141C, strain kar3, active compounds read low 0.989 | S. cerevisiae deletion strains, locus YPR163C, strain tif3, active compounds read low 0.987 | S. cerevisiae deletion strains, locus YPR167C, strain met16, active compounds read low 0.996 | S. cerevisiae deletion strains, strain wtn01, active compounds read low 0.98 | S. cerevisiae strains, strain wild type, active compounds read low 0.979
